From PubChem BioAssay
For part of these data: Measured potencies and affinities stand elsewhere. Activity calls are given as the source filed them. The rule behind the calls is not given here.

The compounds below were run against Plasmodium falciparum protein kinase 6 (PK6, PF3D7_1337100) (UniProt Q8IDW1) (assay: PfPK6 kinase inhibitors, biochemical, TCAMS library (AID 1159586)). Settings: recombinant PfPK6, Kinase-Glo ATP depletion luminescence.
Plasmodium falciparum protein kinase 6 (PK6, PF3D7_1337100), sequence (Q8IDW1 1-305): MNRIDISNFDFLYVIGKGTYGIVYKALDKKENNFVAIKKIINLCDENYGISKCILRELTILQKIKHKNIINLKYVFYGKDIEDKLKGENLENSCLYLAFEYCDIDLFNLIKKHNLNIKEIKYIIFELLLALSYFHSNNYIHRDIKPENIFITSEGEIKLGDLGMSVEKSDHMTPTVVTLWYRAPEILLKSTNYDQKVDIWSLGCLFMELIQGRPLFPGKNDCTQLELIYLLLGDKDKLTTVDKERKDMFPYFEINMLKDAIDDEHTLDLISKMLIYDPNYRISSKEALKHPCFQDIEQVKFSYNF
In the case of `CC(=O)Nc1ccc(C(=O)Nc2cccc(-c3csc(-c4nc5ccccc5[nH]4)c3)c2)cn1`, the outcome is reported as “inactive”.
`c1nc2nc3c(c(Nc4ccc5c(c4)CCC5)n2n1)CCC3` was tested, and the outcome was “inactive”.
`Cc1cc(N)c2cc(NC(=O)c3cc(C(F)(F)F)cc(C(F)(F)F)c3)ccc2n1` was tested, and the outcome was “inactive”.
`Oc1cc2c(cc1CN1CCN(Cc3ccccc3F)CC1)CCC2` was tested, and the outcome was “inactive”.
In the case of `COc1ccc(Cc2c(C)nc3nc(N)nc(N)c3c2C)cc1`, the outcome is reported as “inactive”.
For `COCCn1c(-c2nc(-c3ccc(F)cc3)cnc2N)nc2ccccc21`, the outcome was “inactive”.
`Cc1[nH]c(C)c(-c2ccc(OCCOc3ccc(C(F)(F)F)cn3)cc2)c(=O)c1Br` was tested, and the outcome was “inactive”.
With `COc1cccc(OC)c1C(=O)Nc1cccc(-c2nn3ccccc3c2-c2ccnc(Nc3cccc(F)c3)n2)c1` the outcome was “inactive”.
`Cc1cnc2ccc(NS(=O)(=O)c3ccc4c(Cl)cccc4c3)cc2c1N1CCNCC1` was tested, and the outcome was “inactive”.
For `Cc1c(S(=O)(=O)Nc2cccc(CCN3CCCCC3CCN3CCCC3)c2)sc2ccc(Cl)cc12` (stereo not drawn), the outcome was “inactive”.
With `COc1cccc(Cc2c(C)nc3nc(N)nc(N)c3c2C)c1` the outcome was “inactive”.
For `COc1ccc(-c2cccc(NC(=O)c3cccc(Cl)c3)c2)cc1CN(C)CCN(C)C`, the outcome was “inactive”.
With `O=C(/C=C/c1ccc(Cl)c(Cl)c1)NCCCCCN1CCC(CCNC(=O)C2(c3ccc(Cl)cc3)CC2)CC1` the outcome was “inactive”.
In the case of `O=C(C=Cc1ccc(Cl)c(Cl)c1)NCCCCCN1CCC(CCCNC(=O)[C@@H]2C[C@H]2c2ccccc2)CC1`, the outcome is reported as “inactive”.
`N#Cc1cccc(C(=O)Nc2cccc(-c3ccc(CN4CCCC4)cc3)c2)c1` was tested, and the outcome was “inactive”.
For `CN1CCN(c2nsc3ccc(-c4ccc(NC(=O)Nc5cc(C(F)(F)F)ccc5F)cc4)cc23)CC1`, the outcome was “inactive”.
`NC(=O)c1ccsc1NC(=O)CNC(c1ccc(F)cc1)c1cccs1` (stereo not drawn) was tested, and the outcome was “inactive”.
With `CC(C)Nc1nc(NCCc2cnc[nH]2)nc(Nc2ccc(Oc3ccccc3)cc2)n1` the outcome was “inactive”.
For `c1ccc(-c2cc(NCCCCNc3cc(-c4ccccc4)nc4ccccc34)c3ccccc3n2)cc1`, the outcome was “inactive”.
For `CCOC(=O)c1c(C)n(-c2ccccc2)c2ccc(O)cc12`, the outcome was “inactive”.
In the case of `CC(C)Nc1nc(NCCc2cnc[nH]2)nc(NCc2cccc3ccccc23)n1`, the outcome is reported as “inactive”.
With `CCc1cn2c3c(cc(C(=O)N[C@@H](Cc4ccccc4)[C@H](O)CNC4CC4)cc13)N(CC)S(=O)(=O)CC2` the outcome was “inactive”.
With `Fc1ccc2nc(-c3ccc(-c4ccc(CNCCc5cccnc5)cc4)s3)[nH]c2c1` the outcome was “inactive”.
In the case of `COc1cc(Cc2cnc(N)nc2N)cc(OC)c1OCCCCC(=O)O`, the outcome is reported as “inactive”.
With `O=C(N[C@H]1CCN(Cc2ccc(OC3CCN(Cc4ccccc4)CC3)c(Br)c2)C1)c1ccc(Cl)c(Cl)c1` the outcome was “inactive”.
For `O=C(NCC1CCN(C/C=C/c2ccccc2)CC1)Nc1ccc(Oc2ccccc2)cc1`, the outcome was “inactive”.
With `COc1cccc2cc(C(=O)N[C@@H](CC(C)C)C(=O)N[C@H](/C=N/N(C)C(=O)OC(C)(C)C)CC(=O)OC(C)(C)C)oc12` the outcome was “inactive”.
With `CN1CCC(c2cc3c(cc2Br)CCN3C(=O)Nc2ccc(-c3ccncc3)c(Cl)c2)CC1` the outcome was “inactive”.
`Cc1[nH]nc2cc(Nc3ccnc(Nc4ccc(CN5CCOCC5)cc4)n3)ccc12` was tested, and the outcome was “inactive”.
In the case of `CCC(C)NC(=O)CN1CN(c2ccccc2)C2(CCN(C(=O)c3ccc(C(C)(C)C)cc3)CC2)C1=O` (stereo not drawn), the outcome is reported as “inactive”.
With `c1ccc(-c2nc(Nc3nc4ccccc4[nH]3)[nH]c2-c2ccccc2)cc1` the outcome was “inactive”.
For `Cc1ccc2c(c1[N+](=O)[O-])N=NCC2Oc1ccccc1` (stereo not drawn), the outcome was “inactive”.
`COc1ccc(-c2cnc3[nH]cc(-c4ccc(C(=O)O)cc4)c3c2)cn1` was tested, and the outcome was “inactive”.
`c1ccc(CCNCc2ccc(-c3cccc(-c4nc5ccccc5[nH]4)c3)cc2)nc1` was tested, and the outcome was “inactive”.
In the case of `O=C(Nc1ccc(-c2cccc(-c3nc4ccccc4[nH]3)c2)cc1)Nc1ccsc1`, the outcome is reported as “inactive”.
With `COc1ccc2ncc(C#N)c(CCN3C[C@H](CNCc4ccccc4)[C@H](O)C3)c2n1` the outcome was “inactive”.
`Oc1ccc2c(CNCCc3ccccc3)c(O)ccc2c1CNCCc1ccccc1` was tested, and the outcome was “inactive”.
For `NC1=NC(c2ccccc2)N(OCc2ccccc2)C(N)=N1` (stereo not drawn), the outcome was “inactive”.
With `O=C(Nc1ccc2c(c1)CCN2C1CCN(Cc2ccc(F)cc2Cl)C1)c1ccco1` (stereo not drawn) the outcome was “inactive”.

What follows are compounds tested against Protein kinase 7 (PK7), Plasmodium falciparum 3D7 (PF3D7_0213400) (UniProt Q7YTF7) (assay: inhibition of Plasmodium PK7 catalytic activity – biochemical, TCAMS antimalarial set, Kinase-Glo luminescence (AID 1159587)). Settings: recombinant PfPK7, Kinase-Glo ATP depletion luminescence.
Protein kinase 7 (PK7), Plasmodium falciparum 3D7 (PF3D7_0213400), sequence (Q7YTF7 1-343): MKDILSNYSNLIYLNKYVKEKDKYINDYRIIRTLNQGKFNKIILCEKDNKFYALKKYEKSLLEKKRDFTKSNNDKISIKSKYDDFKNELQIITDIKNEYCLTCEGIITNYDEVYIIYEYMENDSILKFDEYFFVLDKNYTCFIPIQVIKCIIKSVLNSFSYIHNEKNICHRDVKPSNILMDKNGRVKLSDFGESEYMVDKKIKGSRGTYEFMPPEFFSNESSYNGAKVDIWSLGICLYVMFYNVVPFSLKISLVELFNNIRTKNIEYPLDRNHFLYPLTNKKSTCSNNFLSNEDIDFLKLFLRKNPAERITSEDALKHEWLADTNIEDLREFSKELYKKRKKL
`CC(=O)Nc1ccc(C(=O)Nc2cccc(-c3csc(-c4nc5ccccc5[nH]4)c3)c2)cn1` was tested, and the outcome was “inactive”.
With `c1nc2nc3c(c(Nc4ccc5c(c4)CCC5)n2n1)CCC3` the outcome was “inactive”.
`Cc1cc(N)c2cc(NC(=O)c3cc(C(F)(F)F)cc(C(F)(F)F)c3)ccc2n1` was tested, and the outcome was “inactive”.
`Oc1cc2c(cc1CN1CCN(Cc3ccccc3F)CC1)CCC2` was tested, and the outcome was “inactive”.
`COc1ccc(Cc2c(C)nc3nc(N)nc(N)c3c2C)cc1` was tested, and the outcome was “inactive”.
`COCCn1c(-c2nc(-c3ccc(F)cc3)cnc2N)nc2ccccc21` was tested, and the outcome was “inactive”.
`Cc1[nH]c(C)c(-c2ccc(OCCOc3ccc(C(F)(F)F)cn3)cc2)c(=O)c1Br` was tested, and the outcome was “inactive”.
With `COc1cccc(OC)c1C(=O)Nc1cccc(-c2nn3ccccc3c2-c2ccnc(Nc3cccc(F)c3)n2)c1` the outcome was “inactive”.
With `Cc1cnc2ccc(NS(=O)(=O)c3ccc4c(Cl)cccc4c3)cc2c1N1CCNCC1` the outcome was “inactive”.
`Cc1c(S(=O)(=O)Nc2cccc(CCN3CCCCC3CCN3CCCC3)c2)sc2ccc(Cl)cc12` (stereo not drawn) was tested, and the outcome was “inactive”.
`COc1cccc(Cc2c(C)nc3nc(N)nc(N)c3c2C)c1` was tested, and the outcome was “inactive”.
`COc1ccc(-c2cccc(NC(=O)c3cccc(Cl)c3)c2)cc1CN(C)CCN(C)C` was tested, and the outcome was “inactive”.
For `O=C(/C=C/c1ccc(Cl)c(Cl)c1)NCCCCCN1CCC(CCNC(=O)C2(c3ccc(Cl)cc3)CC2)CC1`, the outcome was “inactive”.
`O=C(C=Cc1ccc(Cl)c(Cl)c1)NCCCCCN1CCC(CCCNC(=O)[C@@H]2C[C@H]2c2ccccc2)CC1` was tested, and the outcome was “inactive”.
In the case of `N#Cc1cccc(C(=O)Nc2cccc(-c3ccc(CN4CCCC4)cc3)c2)c1`, the outcome is reported as “inactive”.
`CN1CCN(c2nsc3ccc(-c4ccc(NC(=O)Nc5cc(C(F)(F)F)ccc5F)cc4)cc23)CC1` was tested, and the outcome was “inactive”.
In the case of `NC(=O)c1ccsc1NC(=O)CNC(c1ccc(F)cc1)c1cccs1` (stereo not drawn), the outcome is reported as “inactive”.
`CC(C)Nc1nc(NCCc2cnc[nH]2)nc(Nc2ccc(Oc3ccccc3)cc2)n1` was tested, and the outcome was “inactive”.
`c1ccc(-c2cc(NCCCCNc3cc(-c4ccccc4)nc4ccccc34)c3ccccc3n2)cc1` was tested, and the outcome was “inactive”.
With `CCOC(=O)c1c(C)n(-c2ccccc2)c2ccc(O)cc12` the outcome was “inactive”.
In the case of `CC(C)Nc1nc(NCCc2cnc[nH]2)nc(NCc2cccc3ccccc23)n1`, the outcome is reported as “inactive”.
For `CCc1cn2c3c(cc(C(=O)N[C@@H](Cc4ccccc4)[C@H](O)CNC4CC4)cc13)N(CC)S(=O)(=O)CC2`, the outcome was “inactive”.
For `Fc1ccc2nc(-c3ccc(-c4ccc(CNCCc5cccnc5)cc4)s3)[nH]c2c1`, the outcome was “inactive”.
With `COc1cc(Cc2cnc(N)nc2N)cc(OC)c1OCCCCC(=O)O` the outcome was “inactive”.
For `O=C(N[C@H]1CCN(Cc2ccc(OC3CCN(Cc4ccccc4)CC3)c(Br)c2)C1)c1ccc(Cl)c(Cl)c1`, the outcome was “inactive”.
`O=C(NCC1CCN(C/C=C/c2ccccc2)CC1)Nc1ccc(Oc2ccccc2)cc1` was tested, and the outcome was “inactive”.
`COc1cccc2cc(C(=O)N[C@@H](CC(C)C)C(=O)N[C@H](/C=N/N(C)C(=O)OC(C)(C)C)CC(=O)OC(C)(C)C)oc12` was tested, and the outcome was “inactive”.
`CN1CCC(c2cc3c(cc2Br)CCN3C(=O)Nc2ccc(-c3ccncc3)c(Cl)c2)CC1` was tested, and the outcome was “inactive”.
For `Cc1[nH]nc2cc(Nc3ccnc(Nc4ccc(CN5CCOCC5)cc4)n3)ccc12`, the outcome was “inactive”.
`CCC(C)NC(=O)CN1CN(c2ccccc2)C2(CCN(C(=O)c3ccc(C(C)(C)C)cc3)CC2)C1=O` (stereo not drawn) was tested, and the outcome was “inactive”.
In the case of `c1ccc(-c2nc(Nc3nc4ccccc4[nH]3)[nH]c2-c2ccccc2)cc1`, the outcome is reported as “inactive”.
For `Cc1ccc2c(c1[N+](=O)[O-])N=NCC2Oc1ccccc1` (stereo not drawn), the outcome was “inactive”.
For `COc1ccc(-c2cnc3[nH]cc(-c4ccc(C(=O)O)cc4)c3c2)cn1`, the outcome was “inactive”.
With `c1ccc(CCNCc2ccc(-c3cccc(-c4nc5ccccc5[nH]4)c3)cc2)nc1` the outcome was “inactive”.
In the case of `O=C(Nc1ccc(-c2cccc(-c3nc4ccccc4[nH]3)c2)cc1)Nc1ccsc1`, the outcome is reported as “inactive”.
With `COc1ccc2ncc(C#N)c(CCN3C[C@H](CNCc4ccccc4)[C@H](O)C3)c2n1` the outcome was “inactive”.
For `Oc1ccc2c(CNCCc3ccccc3)c(O)ccc2c1CNCCc1ccccc1`, the outcome was “inactive”.
`NC1=NC(c2ccccc2)N(OCc2ccccc2)C(N)=N1` (stereo not drawn) was tested, and the outcome was “inactive”.
In the case of `O=C(Nc1ccc2c(c1)CCN2C1CCN(Cc2ccc(F)cc2Cl)C1)c1ccco1` (stereo not drawn), the outcome is reported as “inactive”.
